Test results taken from PMC7862700, “An all-to-all approach to the identification of sequence-specific readers for epigenetic DNA modifications on cytosine”.

Key:
Assay in all cases: DAPPL (digital affinity profiling via proximity ligation, sequencing); 10 mM Tris-HCl pH 7.5, 50 mM NaCl, 1 mM DTT, 4% glycerol, room temperature, 30 min; GST-TFs on glutathione beads, 16-mer random dsDNA library, 0.1% formaldehyde crosslink after washing; high values mean tight binding
FLI1 = biological target: T1, FLI1 (Homo sapiens, UniProt Q01543 1-452); conditions: protein: recombinant; tags: N-terminal GST; dsDNA, one strand shown
T1 sequence: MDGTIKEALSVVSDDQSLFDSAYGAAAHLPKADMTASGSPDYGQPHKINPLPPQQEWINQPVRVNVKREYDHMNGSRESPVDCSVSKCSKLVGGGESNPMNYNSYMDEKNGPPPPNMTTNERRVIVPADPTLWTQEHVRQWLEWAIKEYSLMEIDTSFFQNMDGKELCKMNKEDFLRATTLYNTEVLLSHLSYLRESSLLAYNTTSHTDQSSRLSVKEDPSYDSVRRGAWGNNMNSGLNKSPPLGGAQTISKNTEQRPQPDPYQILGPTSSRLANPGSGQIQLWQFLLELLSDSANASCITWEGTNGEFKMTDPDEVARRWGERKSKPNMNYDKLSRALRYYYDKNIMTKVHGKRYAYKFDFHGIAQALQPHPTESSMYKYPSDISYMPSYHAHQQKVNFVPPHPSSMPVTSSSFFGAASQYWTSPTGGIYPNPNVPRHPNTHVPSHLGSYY
In short: (§1)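 Human transcription factors were made in yeast as GST fusions, captured on glutathione beads and barcoded with DNA. With a tag-only sample included, the pool was incubated with 200 nmole of a random double-stranded 16-mer DNA library in Tris/NaCl/DTT/glycerol buffer at room temperature for 30 min, then crosslinked with 0.1% formaldehyde after washing, ligated by proximity, amplified and sequenced. For binding signal, each hexamer's read frequency for a factor is divided by its frequency for the tag-only sample.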

ELK1 = biological target: T2, ELK1 (Homo sapiens, UniProt P19419 1-428); conditions: protein: recombinant; tags: N-terminal GST; dsDNA, one strand shown
T2 sequence: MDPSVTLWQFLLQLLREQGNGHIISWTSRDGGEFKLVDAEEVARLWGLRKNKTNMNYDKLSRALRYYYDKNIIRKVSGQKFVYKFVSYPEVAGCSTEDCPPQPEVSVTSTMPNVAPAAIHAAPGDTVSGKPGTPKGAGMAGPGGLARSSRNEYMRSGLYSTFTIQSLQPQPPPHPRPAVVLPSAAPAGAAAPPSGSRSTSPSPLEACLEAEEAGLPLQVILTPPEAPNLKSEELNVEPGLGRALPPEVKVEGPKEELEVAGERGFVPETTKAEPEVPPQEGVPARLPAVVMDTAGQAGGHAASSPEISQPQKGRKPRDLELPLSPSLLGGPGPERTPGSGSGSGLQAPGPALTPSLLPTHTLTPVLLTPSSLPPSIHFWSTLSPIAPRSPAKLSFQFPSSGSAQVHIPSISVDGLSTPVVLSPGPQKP
In short: as §1

GABPA = biological target: T3, GABPA (Homo sapiens, UniProt Q06546 1-454); conditions: protein: recombinant; tags: N-terminal GST; dsDNA, one strand shown
T3 sequence: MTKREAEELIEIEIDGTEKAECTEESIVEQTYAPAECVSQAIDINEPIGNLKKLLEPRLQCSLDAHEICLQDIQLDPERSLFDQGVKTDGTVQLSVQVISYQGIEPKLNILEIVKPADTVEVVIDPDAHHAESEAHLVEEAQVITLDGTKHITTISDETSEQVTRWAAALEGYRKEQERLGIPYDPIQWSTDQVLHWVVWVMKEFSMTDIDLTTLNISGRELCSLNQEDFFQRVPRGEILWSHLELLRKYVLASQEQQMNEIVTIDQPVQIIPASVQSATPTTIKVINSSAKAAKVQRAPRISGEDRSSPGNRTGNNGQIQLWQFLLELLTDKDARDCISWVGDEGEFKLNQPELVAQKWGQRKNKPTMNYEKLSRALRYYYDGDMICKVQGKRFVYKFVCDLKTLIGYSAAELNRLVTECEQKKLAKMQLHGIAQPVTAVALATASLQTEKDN
In short: as §1

ERG = biological target: T4, ERG (Homo sapiens, UniProt P11308 1-479); conditions: protein: recombinant; tags: N-terminal GST; dsDNA, one strand shown
T4 sequence: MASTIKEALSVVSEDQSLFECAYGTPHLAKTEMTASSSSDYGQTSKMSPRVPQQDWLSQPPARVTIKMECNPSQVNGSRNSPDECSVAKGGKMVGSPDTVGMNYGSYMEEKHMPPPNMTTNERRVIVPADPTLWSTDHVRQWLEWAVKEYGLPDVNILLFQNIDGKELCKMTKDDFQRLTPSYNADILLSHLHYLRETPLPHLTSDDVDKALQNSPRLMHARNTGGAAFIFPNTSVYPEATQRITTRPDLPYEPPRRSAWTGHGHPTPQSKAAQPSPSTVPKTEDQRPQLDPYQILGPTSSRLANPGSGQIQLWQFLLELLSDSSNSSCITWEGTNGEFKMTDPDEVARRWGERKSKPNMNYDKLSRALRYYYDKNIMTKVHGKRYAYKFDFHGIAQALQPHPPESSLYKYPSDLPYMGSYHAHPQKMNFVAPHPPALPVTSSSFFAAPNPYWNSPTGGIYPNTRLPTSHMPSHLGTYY
In short: as §1

ELF1 = ELF1 (Homo sapiens, UniProt P32519 1-619); conditions: protein: recombinant; tags: N-terminal GST; dsDNA, one strand shown
Sequence of ELF1 (P32519 whole entry): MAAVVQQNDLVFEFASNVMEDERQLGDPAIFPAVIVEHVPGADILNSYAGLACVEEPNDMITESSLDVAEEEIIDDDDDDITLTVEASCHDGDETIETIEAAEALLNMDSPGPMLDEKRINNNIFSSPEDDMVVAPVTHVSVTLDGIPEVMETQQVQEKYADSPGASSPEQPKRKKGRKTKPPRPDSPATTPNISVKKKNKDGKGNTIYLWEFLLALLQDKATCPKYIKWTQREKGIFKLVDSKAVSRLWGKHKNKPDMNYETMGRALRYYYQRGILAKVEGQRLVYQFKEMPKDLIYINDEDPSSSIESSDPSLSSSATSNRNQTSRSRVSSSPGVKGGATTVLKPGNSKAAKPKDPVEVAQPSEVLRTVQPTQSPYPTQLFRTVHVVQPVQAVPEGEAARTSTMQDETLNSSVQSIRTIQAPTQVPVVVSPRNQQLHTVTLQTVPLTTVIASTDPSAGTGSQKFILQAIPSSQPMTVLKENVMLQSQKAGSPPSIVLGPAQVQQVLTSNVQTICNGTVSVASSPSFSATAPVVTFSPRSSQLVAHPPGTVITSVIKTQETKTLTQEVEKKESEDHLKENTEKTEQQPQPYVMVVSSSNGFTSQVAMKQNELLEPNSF
In short: as §1

EHF = biological target: T5, EHF (Homo sapiens, UniProt Q9NZC4 1-300); conditions: protein: recombinant; tags: N-terminal GST; dsDNA, one strand shown
T5 sequence: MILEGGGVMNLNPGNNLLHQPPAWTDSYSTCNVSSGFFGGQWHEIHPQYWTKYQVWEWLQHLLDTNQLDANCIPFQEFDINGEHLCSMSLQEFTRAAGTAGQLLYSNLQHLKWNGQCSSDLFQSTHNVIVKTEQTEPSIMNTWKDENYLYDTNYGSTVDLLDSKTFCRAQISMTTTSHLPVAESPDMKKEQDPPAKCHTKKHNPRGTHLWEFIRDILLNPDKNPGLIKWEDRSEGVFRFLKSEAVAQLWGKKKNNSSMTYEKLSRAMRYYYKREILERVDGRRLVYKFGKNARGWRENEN
In short: as §1

SPI1 = SPI1 (Homo sapiens, UniProt P17947 1-270); conditions: protein: recombinant; tags: N-terminal GST; dsDNA, one strand shown
In short: as §1

SPIB = SPIB (Homo sapiens, UniProt Q01892 1-262); conditions: protein: recombinant; tags: N-terminal GST; dsDNA, one strand shown
Sequence of SPIB (Q01892 whole entry): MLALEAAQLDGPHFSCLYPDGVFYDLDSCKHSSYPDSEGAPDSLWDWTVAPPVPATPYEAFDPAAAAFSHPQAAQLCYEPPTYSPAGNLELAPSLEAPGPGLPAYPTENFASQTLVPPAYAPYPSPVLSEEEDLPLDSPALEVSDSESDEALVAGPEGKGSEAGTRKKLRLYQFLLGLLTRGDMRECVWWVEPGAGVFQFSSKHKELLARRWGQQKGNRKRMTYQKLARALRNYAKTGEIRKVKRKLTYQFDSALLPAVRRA
In short: as §1

ELK3 = biological target: T6, ELK3 (Homo sapiens, UniProt P41970 1-407); conditions: protein: recombinant; tags: N-terminal GST; dsDNA, one strand shown
T6 sequence: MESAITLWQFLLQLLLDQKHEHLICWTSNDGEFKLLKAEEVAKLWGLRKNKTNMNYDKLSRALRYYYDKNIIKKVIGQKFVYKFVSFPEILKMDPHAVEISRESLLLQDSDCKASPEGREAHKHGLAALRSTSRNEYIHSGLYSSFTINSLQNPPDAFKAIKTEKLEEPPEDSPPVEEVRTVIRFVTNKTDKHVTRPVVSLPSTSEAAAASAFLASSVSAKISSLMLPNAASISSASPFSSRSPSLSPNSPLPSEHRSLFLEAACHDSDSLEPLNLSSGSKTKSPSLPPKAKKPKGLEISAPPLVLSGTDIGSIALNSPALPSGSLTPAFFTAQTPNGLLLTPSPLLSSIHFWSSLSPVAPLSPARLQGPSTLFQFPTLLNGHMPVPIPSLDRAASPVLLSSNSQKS
In short: as §1

FEV = biological target: T7, FEV (Homo sapiens, UniProt Q99581 1-238); conditions: protein: recombinant; tags: N-terminal GST; dsDNA, one strand shown
T7 sequence: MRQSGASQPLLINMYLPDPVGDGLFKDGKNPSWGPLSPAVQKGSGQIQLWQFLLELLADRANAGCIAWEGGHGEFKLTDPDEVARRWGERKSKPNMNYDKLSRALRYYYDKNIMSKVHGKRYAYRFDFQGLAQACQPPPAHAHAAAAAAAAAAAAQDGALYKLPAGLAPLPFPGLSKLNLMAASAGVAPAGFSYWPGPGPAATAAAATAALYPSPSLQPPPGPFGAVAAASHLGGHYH
In short: as §1

ETV5 = ETV5 (Homo sapiens, UniProt P41161 1-510); conditions: protein: recombinant; tags: N-terminal GST; dsDNA, one strand shown
Sequence of ETV5 (P41161 whole entry): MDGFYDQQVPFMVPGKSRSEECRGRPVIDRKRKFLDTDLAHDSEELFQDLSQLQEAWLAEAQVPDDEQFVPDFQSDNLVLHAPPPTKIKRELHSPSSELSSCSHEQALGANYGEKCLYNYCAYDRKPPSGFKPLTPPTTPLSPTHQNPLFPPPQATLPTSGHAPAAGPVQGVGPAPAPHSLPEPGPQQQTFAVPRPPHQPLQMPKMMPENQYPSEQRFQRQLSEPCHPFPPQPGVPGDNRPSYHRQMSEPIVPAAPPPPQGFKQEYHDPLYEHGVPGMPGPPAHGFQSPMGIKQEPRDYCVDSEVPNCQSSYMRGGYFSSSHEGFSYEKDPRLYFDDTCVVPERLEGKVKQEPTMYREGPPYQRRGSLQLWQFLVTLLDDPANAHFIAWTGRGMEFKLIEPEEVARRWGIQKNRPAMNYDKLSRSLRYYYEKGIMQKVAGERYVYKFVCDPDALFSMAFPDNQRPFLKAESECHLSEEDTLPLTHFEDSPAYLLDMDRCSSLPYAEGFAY
In short: as §1

HSF1 = HSF1 (Homo sapiens, UniProt Q00613 1-529); conditions: protein: recombinant; tags: N-terminal GST; chain copies: 3; dsDNA, one strand shown
Sequence of HSF1 (Q00613 whole entry): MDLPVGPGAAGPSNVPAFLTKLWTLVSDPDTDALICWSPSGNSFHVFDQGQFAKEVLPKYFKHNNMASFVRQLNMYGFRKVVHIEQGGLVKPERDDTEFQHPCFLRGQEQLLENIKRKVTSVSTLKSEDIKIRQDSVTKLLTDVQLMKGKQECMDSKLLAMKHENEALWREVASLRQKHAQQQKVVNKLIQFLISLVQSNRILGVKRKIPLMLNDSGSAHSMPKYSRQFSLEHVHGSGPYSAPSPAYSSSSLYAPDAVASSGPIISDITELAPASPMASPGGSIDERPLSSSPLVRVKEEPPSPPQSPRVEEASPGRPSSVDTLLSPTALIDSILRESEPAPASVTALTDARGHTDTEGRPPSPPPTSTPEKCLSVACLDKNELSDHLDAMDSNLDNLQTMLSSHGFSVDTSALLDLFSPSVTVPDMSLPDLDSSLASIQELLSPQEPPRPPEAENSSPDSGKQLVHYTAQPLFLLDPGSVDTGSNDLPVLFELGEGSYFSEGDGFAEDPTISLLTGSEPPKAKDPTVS
In short: as §1

SPIC = biological target: T8, SPIC (Homo sapiens, UniProt Q8N5J4 1-248); conditions: protein: recombinant; tags: N-terminal GST; dsDNA, one strand shown
T8 sequence: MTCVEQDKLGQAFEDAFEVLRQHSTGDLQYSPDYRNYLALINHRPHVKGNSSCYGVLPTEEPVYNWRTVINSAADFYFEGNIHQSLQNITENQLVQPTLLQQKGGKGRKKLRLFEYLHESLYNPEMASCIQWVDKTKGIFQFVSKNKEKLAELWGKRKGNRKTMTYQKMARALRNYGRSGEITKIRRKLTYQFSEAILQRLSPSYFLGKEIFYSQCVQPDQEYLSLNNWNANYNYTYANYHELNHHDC
In short: as §1

ELF4 = ELF4 (Homo sapiens, UniProt Q99607 1-663); conditions: protein: recombinant; tags: N-terminal GST; dsDNA, one strand shown
Sequence of ELF4 (Q99607 whole entry): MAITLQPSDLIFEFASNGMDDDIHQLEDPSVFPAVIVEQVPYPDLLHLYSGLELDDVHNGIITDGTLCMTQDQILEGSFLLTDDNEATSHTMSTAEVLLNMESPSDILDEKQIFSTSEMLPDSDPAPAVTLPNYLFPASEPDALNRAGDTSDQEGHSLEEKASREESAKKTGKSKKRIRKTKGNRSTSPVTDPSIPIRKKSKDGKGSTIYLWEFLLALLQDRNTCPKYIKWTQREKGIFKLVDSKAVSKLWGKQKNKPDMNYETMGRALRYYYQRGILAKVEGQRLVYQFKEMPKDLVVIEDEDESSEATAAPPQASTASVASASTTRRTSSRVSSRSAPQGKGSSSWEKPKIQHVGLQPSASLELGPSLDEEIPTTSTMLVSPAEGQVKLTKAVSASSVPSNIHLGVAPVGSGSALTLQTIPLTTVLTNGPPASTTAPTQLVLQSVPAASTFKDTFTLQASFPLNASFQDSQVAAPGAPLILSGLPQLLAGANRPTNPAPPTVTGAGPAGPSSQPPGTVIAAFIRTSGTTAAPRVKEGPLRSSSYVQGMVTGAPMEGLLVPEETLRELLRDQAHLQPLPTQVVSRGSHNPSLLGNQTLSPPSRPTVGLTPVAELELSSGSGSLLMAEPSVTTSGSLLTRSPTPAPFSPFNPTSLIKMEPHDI
In short: as §1

ELK4 = biological target: T9, ELK4 (Homo sapiens, UniProt P28324-2 1-405); conditions: protein: recombinant; tags: N-terminal GST; dsDNA, one strand shown
T9 sequence: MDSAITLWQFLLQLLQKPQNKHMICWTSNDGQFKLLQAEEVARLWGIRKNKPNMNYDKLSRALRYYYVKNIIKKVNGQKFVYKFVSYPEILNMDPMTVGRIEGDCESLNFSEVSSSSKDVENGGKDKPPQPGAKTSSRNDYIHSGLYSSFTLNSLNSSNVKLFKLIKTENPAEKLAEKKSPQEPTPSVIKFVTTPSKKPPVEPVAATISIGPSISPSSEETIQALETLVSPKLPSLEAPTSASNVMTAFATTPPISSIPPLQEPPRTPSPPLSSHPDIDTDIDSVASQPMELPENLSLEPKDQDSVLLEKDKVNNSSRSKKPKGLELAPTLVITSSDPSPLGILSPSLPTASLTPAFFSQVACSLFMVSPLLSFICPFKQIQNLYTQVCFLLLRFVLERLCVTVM
In short: as §1

ETV2 = biological target: T10, ETV2 (Homo sapiens, UniProt O00321 1-342); conditions: protein: recombinant; tags: N-terminal GST; dsDNA, one strand shown
T10 sequence: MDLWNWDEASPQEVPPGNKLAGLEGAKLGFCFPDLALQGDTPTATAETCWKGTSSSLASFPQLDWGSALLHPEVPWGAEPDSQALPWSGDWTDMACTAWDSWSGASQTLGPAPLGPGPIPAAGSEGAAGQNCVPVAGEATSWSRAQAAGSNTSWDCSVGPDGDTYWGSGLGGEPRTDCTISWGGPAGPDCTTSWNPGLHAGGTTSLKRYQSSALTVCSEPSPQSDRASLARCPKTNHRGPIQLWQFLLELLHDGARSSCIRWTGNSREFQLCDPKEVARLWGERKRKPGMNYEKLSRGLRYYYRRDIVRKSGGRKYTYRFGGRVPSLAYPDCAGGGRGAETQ
In short: as §1

ELF3 = biological target: T11, ELF3 (Homo sapiens, UniProt P78545 1-371); conditions: protein: recombinant; tags: N-terminal GST; dsDNA, one strand shown
T11 sequence: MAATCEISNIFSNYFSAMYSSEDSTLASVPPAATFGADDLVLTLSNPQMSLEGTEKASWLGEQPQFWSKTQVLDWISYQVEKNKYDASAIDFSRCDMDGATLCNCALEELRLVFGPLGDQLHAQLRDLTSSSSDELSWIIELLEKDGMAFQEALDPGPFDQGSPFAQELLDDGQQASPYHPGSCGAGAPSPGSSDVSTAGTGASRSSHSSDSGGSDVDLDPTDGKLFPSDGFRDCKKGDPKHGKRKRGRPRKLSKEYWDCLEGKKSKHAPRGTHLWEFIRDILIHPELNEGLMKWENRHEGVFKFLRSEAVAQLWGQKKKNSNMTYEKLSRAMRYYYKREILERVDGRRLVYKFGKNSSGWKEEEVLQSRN
In short: as §1

CRX = CRX (Homo sapiens, UniProt O43186 1-299); conditions: protein: recombinant; tags: N-terminal GST; dsDNA, one strand shown
Sequence of CRX (O43186 whole entry): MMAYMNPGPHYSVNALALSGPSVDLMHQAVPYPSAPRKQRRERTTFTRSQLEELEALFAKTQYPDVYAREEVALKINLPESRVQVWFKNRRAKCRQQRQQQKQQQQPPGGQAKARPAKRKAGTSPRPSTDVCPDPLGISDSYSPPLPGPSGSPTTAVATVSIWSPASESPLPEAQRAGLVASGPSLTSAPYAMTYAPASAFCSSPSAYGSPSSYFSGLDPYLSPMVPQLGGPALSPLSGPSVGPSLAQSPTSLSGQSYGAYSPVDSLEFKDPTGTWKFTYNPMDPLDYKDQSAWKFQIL
In short: as §1

ETV1 = ETV1 (Homo sapiens, UniProt P50549 1-477); conditions: protein: recombinant; tags: N-terminal GST; dsDNA, one strand shown
Sequence of ETV1 (P50549 whole entry): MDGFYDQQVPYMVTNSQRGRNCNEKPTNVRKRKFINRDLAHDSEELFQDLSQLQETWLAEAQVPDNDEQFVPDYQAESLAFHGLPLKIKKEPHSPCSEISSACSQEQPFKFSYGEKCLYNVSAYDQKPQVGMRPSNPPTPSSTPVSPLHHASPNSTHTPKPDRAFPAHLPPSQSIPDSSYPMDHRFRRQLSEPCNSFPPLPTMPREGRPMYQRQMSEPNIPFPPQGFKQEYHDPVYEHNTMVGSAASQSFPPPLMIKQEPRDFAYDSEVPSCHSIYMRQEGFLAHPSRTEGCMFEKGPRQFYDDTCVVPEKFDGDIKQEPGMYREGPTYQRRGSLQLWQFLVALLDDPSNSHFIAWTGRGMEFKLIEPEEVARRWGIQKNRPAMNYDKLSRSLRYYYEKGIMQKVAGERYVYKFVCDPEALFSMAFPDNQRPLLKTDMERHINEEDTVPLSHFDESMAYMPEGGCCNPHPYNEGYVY
In short: as §1

Sequence: ATCCCG
- binding signal (FLI1): 1.5 fold enrichment (6-mer frequency, TF over GST control)
- binding signal (ELK1): 1.36 fold enrichment (6-mer frequency, TF over GST control)
- binding signal (GABPA): 1.47 fold enrichment (6-mer frequency, TF over GST control)
- binding signal (ERG): 1.44 fold enrichment (6-mer frequency, TF over GST control)
- binding signal (ELF1): 1.42 fold enrichment (6-mer frequency, TF over GST control)
- binding signal (EHF): 1.39 fold enrichment (6-mer frequency, TF over GST control)
- binding signal (SPI1): 1.32 fold enrichment (6-mer frequency, TF over GST control)
- binding signal (SPIB): 1.39 fold enrichment (6-mer frequency, TF over GST control)
- binding signal (ELK3): 1.34 fold enrichment (6-mer frequency, TF over GST control)
- binding signal (FEV): 1.35 fold enrichment (6-mer frequency, TF over GST control)
- binding signal (ETV5): 1.43 fold enrichment (6-mer frequency, TF over GST control)
- binding signal (HSF1): 1.58 fold enrichment (6-mer frequency, TF over GST control)
- binding signal (SPIC): 1.39 fold enrichment (6-mer frequency, TF over GST control)
- binding signal (ELF4): 1.4 fold enrichment (6-mer frequency, TF over GST control)
- binding signal (ELK4): 1.37 fold enrichment (6-mer frequency, TF over GST control)
- binding signal (ETV2): 1.28 fold enrichment (6-mer frequency, TF over GST control)
- binding signal (ELF3): 1.37 fold enrichment (6-mer frequency, TF over GST control)
- binding signal (CRX): 1.67 fold enrichment (6-mer frequency, TF over GST control)
- binding signal (ETV1): 1.44 fold enrichment (6-mer frequency, TF over GST control)
